Screens (PubChem)
Efflux pump inh: inhibitors of Candida antifungal efflux pumps expressed in yeast; S. cerevisiae Candida pump triplex, Nile Red efflux; inhibition, % at 10 µM; hit rate 0.44% among 330,000; AID 485275;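 active = plate passing quality check with inhibition over a set limit, or well fluorescence over plate mean plus 4 SD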;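 note: Nile Red retained in pooled yeast measured as flow cytometry median fluorescence; 0% = buffer negative control and 100% = Enniatin B positive control; higher means more Nile Red kept so more efflux inhibition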
SUMO HTRF inh: blocks human SUMOylation mediated by UBC9; P63279; HTRF SUMOylation assay, SAE1/SAE2 + UBC9, in vitro; inhibition, % at 35 µM; hit rate 0.36% among 290,000; AID 2006; in the data active = inhibition above about 50%, passing the limit was not always enough; inconclusive = no clear call, values can overlap the other calls
Target sequence (P63279 whole entry, looked up): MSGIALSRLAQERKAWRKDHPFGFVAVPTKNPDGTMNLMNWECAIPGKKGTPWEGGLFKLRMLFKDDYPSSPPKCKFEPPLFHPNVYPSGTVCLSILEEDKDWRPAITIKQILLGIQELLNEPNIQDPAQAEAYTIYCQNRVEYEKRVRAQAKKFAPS
ALR inh: inhibitors of human sulfhydryl oxidase ALR | purified ALR, DTT oxidation, H2O2 HRP-luminol luminescence | inhibition, % (test concentration not listed) | hit rate 3.8% among 290,000;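 active = mean replicate inhibition above about 79%, with every replicate also reaching it, limit read from the data; inconclusive = only one of the two criteria met; inactive = mean below limit and not every replicate reaching it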
Target sequence (P55789 whole entry, looked up): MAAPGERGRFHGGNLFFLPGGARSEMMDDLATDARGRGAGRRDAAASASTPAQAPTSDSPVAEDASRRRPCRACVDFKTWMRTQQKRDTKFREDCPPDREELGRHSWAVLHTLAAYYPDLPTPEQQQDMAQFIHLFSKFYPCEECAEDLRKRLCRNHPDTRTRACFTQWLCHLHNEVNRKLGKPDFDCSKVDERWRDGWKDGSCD
MLLE-PAM2 inh: inhibitors of microRNA-mediated deadenylation, human PABP1 MLLE binding; GST-MLLE / FITC-PAM2 fluorescence polarization; inhibition, % at 20 µM; hit rate 0.36% among 360,000; in the data active = inhibition above about 35%, passing the limit was not always enough;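 note: plate controls were DMSO wells with GST-MLLE for no effect and wells lacking GST-MLLE protein for full effect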
eIF4H FP inh: inhibitors of RNA binding by human eIF4H; AID 2012; inhibition, % at 35 µM; Q15056; hit rate 0.94% among 290,000; eIF4H fluorescence polarization binding assay;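 note: calls also rest on retests at 20 µM and on dose response follow-up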
PABP polyA inh: blocks human PABP binding to poly(A) RNA. P11940. fluorescence polarization. inhibition, % at 35 µM. hit rate 1% among 290,000;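 note: calls also rest on retests at 20 µM and on dose response follow-up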
Active calls of the source: *; i = inactive; ? = inconclusive; nt = no result given; + = active, no number. A selection: hits, their analogues and other compounds. The true share with any hit is near 4.7%. Unless noted, the rule behind the calls is not given here.

SMILES	Efflux pump inh	SUMO HTRF inh	ALR inh	MLLE-PAM2 inh	eIF4H FP inh	PABP polyA inh
O=C(COc1ccc(F)cc1Br)Nc1ccccc1N1CCOCC1	nt	nt	nt	-13	nt	nt
Cc1cc(/C=c2\sc3nc4ccccc4n3c2=O)c(C)n1-c1ccc(C(=O)O)cc1	nt	18	nt	-44	64	0.7*
CC(C)c1ccc2oc(=O)cc(CN3CCCCC3)c2c1	0	-3	1	2	6	1
C[C@H]1CN([C@@H](C)CO)C(=O)CCCn2nncc2CO[C@@H]1CN(C)S(=O)(=O)c1ccc(-c2ccccc2)cc1	nt	nt	nt	1	nt	nt
COc1ccccc1C(=O)COC(=O)C1(C)CC1(Cl)Cl (stereo unspecified)	0	nt	3	-4	nt	nt
Cc1cc(=O)[nH]c(N/N=C/c2c(F)c(F)c(F)c(F)c2F)n1	0	6	76*	7	-8	-9
CCN(CC)c1ccc(/C=N/NC(=O)CNC(=O)c2ccccn2)cc1	0	-5	95*	-5	2	45
CN1CCN(c2ccc(S(=O)(=O)N3CCOCC3)cc2NC(=O)CSCc2ccccc2)CC1	0	nt	-1	1	nt	nt
CC(=O)Nc1ccc(/C=N\NC(=O)CNS(=O)(=O)c2ccc([N+](=O)[O-])cc2)cc1	0	1	-18	0	-5	0
Cc1cc(N)ccc1-n1nc2ccccc2n1	0	nt	-4	4	nt	nt
Cc1cc(-c2ccccc2)nc2cc(C(=O)NCc3ccco3)nn12	0	29	93*	0	36	4
Cc1cc(=O)c2c(N(C)C)cccc2[nH]1	nt	nt	nt	-3	nt	nt
O=C(NNC(=O)C1CC1)c1ccc(F)cc1F	0	nt	4	13	nt	nt
COc1ccccc1N=c1oc2cc(O)ccc2cc1C(=O)NCC1CCCO1 (stereo unspecified)	0	-3	92*	-10	-1	6
CCC(C)NC(=O)CS(=O)Cc1nc(-c2cccc(C)c2)oc1C (stereo unspecified)	0	0	98*	16	8	-11
C[C@@H]1CN([C@@H](C)CO)C(=O)CCCn2nncc2CO[C@@H]1CN(C)C(=O)Nc1ccnc(N2CCOCC2)c1	nt	nt	nt	0	nt	nt
CCCOc1ccc(C(=O)Nc2ccc3c(c2)OCCO3)cc1	0	10	-3	-11	-8	-7
CCOC(=O)C1=C(O)/C(=C/N(C)C)N=C1C	0	-13	-5	19	89*	89*
COc1cc(C2Nc3cccc4cccc(c34)N2)ccc1O	0	28	-54	-10	79*	39*
CCOc1ccccc1CNC(=O)c1cc2oc3ccccc3c2n1C	0	-6	0	-3	-10	1
N#Cc1c(-c2ccc(F)cc2)ccnc1N1CCOCC1	0	5	-17	4	-6	-9
Cc1c(O)c(CN2CCCC2)cc2c1oc(=O)c1ccccc12	1	-1	85*	-24	-10	-4
COc1ccc(Cn2c(O)c(/C=N/NC(=O)c3cccnc3)c3ccccc3c2=O)cc1	nt	10	nt	-122	0	0
CC(=O)NC(c1ccco1)c1cc(Cl)c2ccccc2c1O (stereo unspecified)	1	nt	88*	2	nt	nt
COc1ccc(C(=O)NC(=S)Nc2ccc(N3CCOCC3)c(Cl)c2)cc1[N+](=O)[O-]	-1	-1	-15	36	-3	1
SMILES	Efflux pump inh	SUMO HTRF inh	ALR inh	MLLE-PAM2 inh	eIF4H FP inh	PABP polyA inh
Oc1ccc(/C=N/Nc2nccnc2Cl)c(O)c1	0	-34	59	3	16	-6
Cc1nnsc1-c1nnc(SCC(=O)c2ccccc2)n1C1CC1	0	4	84*	5	-5	1
CN(Cc1nc2ccccc2n1C)c1ccccc1	0	6	99*	8	-15	-2
COc1ccc(C2CC(=O)Oc3cc(C)c(Cl)c(C)c32)cc1 (stereo unspecified)	0	nt	nt	1	nt	nt
Clc1ccc(Cn2ncc3c(NCc4ccccc4)ncnc32)c(Cl)c1	5.5*	-3	-3	nt	-1	1
CCN1CCCc2cc(CN(CCN3CCOCC3)C(=S)Nc3cccc(OC)c3)ccc21	0	-4	87*	-28	5	-3
CCOC(=O)C1=C(O)/C(=C\c2cccc(OC)c2)N=C1C	0	-6	3	-7	8	12
O=C(NCCCN1CCCC1=O)c1cc(S(=O)(=O)N2CCOCC2)ccc1Cl	0	20	-3	0	3	-1
Cc1nnc2sc(SCC(=O)Nc3ccc(Br)cc3)nn2c1=O	0	-23	97*	21	2	3
O=C1CCCC2=C1C(c1ccc(O)c(O)c1)c1c(ccc3ncccc13)N2 (stereo unspecified)	0	10	100*	-16	96	-10
Cc1sc2nc(CN3CCOCC3)nc(N3CCN(S(=O)(=O)c4ccccc4)CC3)c2c1C	0	nt	-32	1	nt	nt
COc1ccc(/C=N/Nc2nc(=O)[nH]nc2C)cc1OC	0	2	-18	-14	-7	-6
Cc1ccccc1N=Nc1c(N)n[nH]c1N	0	-5	93*	13	6	-3
O=c1c(C(c2ccc(Br)cc2)c2c(O)nc3n(c2=O)CCS3)c(O)nc2n1CCS2	0	11	52	26	4	25
O=C(C1CC(=O)N(c2ccc3c(c2)OCCO3)C1)N1CCN(Cc2ccccc2)CC1 (stereo unspecified)	0	nt	-3	-10	nt	nt
O=C(CCc1n[nH]c(=O)[nH]c1=O)N/N=C/c1ccco1	0	6	-4	-1	77*	+
Cn1c(CNc2ccc(Br)cc2)nc2ccccc21	0	2	96*	3	4	-6
CCCc1cc(=O)[nH]c(SCc2ccccc2Cl)n1	0	-5	99*	12	-6	3
CCOC(=O)c1sc(=S)n(C)c1C	0	3	-8	-1	-1	19
Cc1ccccc1C(=O)NNC(=O)CCC(=O)Nc1cccc(Cl)c1C	0	-15	-12	7	4	0
CC1CCCN(Cc2c(O)ccc3c2O/C(=C\c2ccco2)C3=O)C1 (stereo unspecified)	0	25	0	68	85*	5.8*
O=S(=O)(c1ccccc1)N1N=C(c2ccc(O)cc2)CC1c1ccco1 (stereo unspecified)	0	-7	100*	-3	-2	1
CC1CCc2sc(C(=O)NC3CCCCC3)cc2C1 (stereo unspecified)	0	nt	-3	1	nt	nt
Cc1ccc(NC(=O)CN(C)S(=O)(=O)c2cccc3cccnc23)cc1	0	11	95*	17	-4	0
O=C(Cn1cccc1C(=O)c1ccccc1)NCc1ccc(Cl)cc1	0	4	97*	-6	-8	5
